Test results taken from PubChem BioAssay (NCATS).
Where “and” joins values, the source holds several entries; their conditions need not be identical. Equal values may be shown once. Values without a mark were called inactive. Inconclusive results are not listed. Entries that show only a call come without a potency. Calls of active or inactive are those of the source. Unless noted, calls come from the whole dose curve; as a rule, active = well fitted curve in the direction sought with a large enough effect; inconclusive = small, poorly fitted or top-dose-only effect, or another doubt; inactive = no such curve, though single readings can be large; an effect the other way counts as inactive or inconclusive.

How the values were obtained:
[1] = Cell Viability - Jurkat (AID 426;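 active = dose-dependent loss of cell ATP signal giving a full or clear fitted curve, ranked by lower potency value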;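 note: potency is the fitted concentration of half-maximal effect; cells exposed to compound for 40 hours at 37 °C before ATP read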); conditions: qHTS
Outline: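 Seed 5000 Jurkat E6-1 cells/well; add compound; incubate 40 hr at 37 °C; add CellTiter-Glo; wait 20 min at room temperature; read luminescence. Fit concentration-response with Hill equation for AC50.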

[2] = Cell Viability - Hek293 (AID 427;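 active = compounds whose dose-response curve shows a full or clear partial loss of cell viability, called from curve shape rather than a numeric limit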;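 note: potency is the fitted concentration of half-maximal effect; cells exposed to compound for 40 hours at 37 °C before reading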); conditions: qHTS
Outline: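 Luminescent ATP read-out (CellTiter-Glo, 20 min RT) after 40 hr compound exposure at 37 °C in complete medium. Signal normalized to DMSO (basal) and 100 uM tamoxifen (100% inhibition); concentration-response fitted with the standard Hill equation to give AC50.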

[3] = Cellular Toxicity (caspase-3) BJ (AID 658); conditions: BJ fibroblasts, luminescence; Potency: caspase-3 activation; series mostly up to 91.7 µM
Outline: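 Luminescent aminoluciferin-substrate cleavage reports caspase 3/7 activity in normal human BJ fibroblasts after 16 hr compound exposure at 37 °C. Normalized to DMSO (basal) and 10 uM staurosporine (100%); AC50 from Hill fit of concentration-response.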

[4] = Cellular Toxicity (caspase-3) Hek293 (AID 664); conditions: HEK293 caspase-3 activation, DMSO = 0%, 100 µM tamoxifen = 100%; at 92.2 µM (top of the series);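 note: cells exposed to compound for 16 h at 37 °C before readout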
Outline: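 Activation of caspase-3/7 is measured as increased luminescence from cleaved peptide-aminoluciferin substrate in HEK293 cells treated 16 hours at 37 °C. AC50 values come from Hill-equation fits of concentration-response data.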

[5] = molecular target: Cytochrome P450 3A4 (Homo sapiens) (UniProt P08684); experiment: qHTS Assay for Inhibitors and Substrates of Cytochrome P450 3A4 (AID 884); conditions: recombinant CYP3A4, Luciferin-PPXE luminescence; series mostly up to 57.1 µM; note: nearly all actives have a fitted effect of over 50% in size
Sequence of Cytochrome P450 3A4 (Homo sapiens) (P08684 whole entry, looked up): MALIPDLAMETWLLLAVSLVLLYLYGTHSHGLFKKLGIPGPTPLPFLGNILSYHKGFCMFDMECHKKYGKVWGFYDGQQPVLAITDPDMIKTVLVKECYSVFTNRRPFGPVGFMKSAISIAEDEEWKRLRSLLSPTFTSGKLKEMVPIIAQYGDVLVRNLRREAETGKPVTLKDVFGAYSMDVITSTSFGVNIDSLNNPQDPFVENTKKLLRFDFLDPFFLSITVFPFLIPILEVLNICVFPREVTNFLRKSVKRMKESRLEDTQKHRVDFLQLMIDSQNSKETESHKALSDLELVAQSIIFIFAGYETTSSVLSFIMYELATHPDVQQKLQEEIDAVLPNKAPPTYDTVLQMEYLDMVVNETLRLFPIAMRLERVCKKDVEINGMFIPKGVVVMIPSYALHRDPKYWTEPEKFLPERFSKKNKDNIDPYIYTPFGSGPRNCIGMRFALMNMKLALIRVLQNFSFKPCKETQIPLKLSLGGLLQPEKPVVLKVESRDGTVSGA
Outline: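 20 nM human CYP3A4 with 25 uM Luciferin-PPXE (at KM) in 200 mM KPO4, preincubated 10 min with compound; NADPH regeneration started a 60 min RT reaction. Luciferin detected by luminescence, normalized to 57 uM ketoconazole as full inhibition.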

[6] = Cell Viability - LYMP1-002 - Assay at 16 hr (AID 948); conditions: LYMP1-002 lymphoblastoid cell viability; series mostly up to 92.2 µM
Outline: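 ATP luminescence (CellTiter-Glo) was measured after 16 hr compound exposure at 37 C of 2500 lymphoblastoid LYMP1-002 cells per well. Concentration-response curves were fitted with the Hill equation to give AC50.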

[7] = Cell Viability - LYMP1-002 - Assay at 24 hr (AID 993); conditions: LYMP1-002 lymphoblastoid cells viability; series mostly up to 92.2 µM
Outline: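 qHTS, LYMP1-002 lymphoblastoid, 24 h cpd, 37 C, CellTiter-Glo ATP luminescence; AC50 via Hill eq.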

[8] = molecular target: Peroxisome proliferator-activated receptor gamma (Homo sapiens) (UniProt P37231); experiment: qHTS assay for small molecule agonists of peroxisome proliferator-activated receptor gamma signaling (AID 588536; active = well fitted curve in the direction sought with a large enough effect in the signal ratio, with a control signal flat, not every such curve was filed as active; the % refers to the signal ratio); conditions: HEK293 PPARg-UAS-bla, beta-lactamase ratio, 16 h, percent of rosiglitazone response, DMSO as zero; series mostly up to 76.7 µM
Sequence of Peroxisome proliferator-activated receptor gamma (Homo sapiens) (P37231 whole entry, looked up): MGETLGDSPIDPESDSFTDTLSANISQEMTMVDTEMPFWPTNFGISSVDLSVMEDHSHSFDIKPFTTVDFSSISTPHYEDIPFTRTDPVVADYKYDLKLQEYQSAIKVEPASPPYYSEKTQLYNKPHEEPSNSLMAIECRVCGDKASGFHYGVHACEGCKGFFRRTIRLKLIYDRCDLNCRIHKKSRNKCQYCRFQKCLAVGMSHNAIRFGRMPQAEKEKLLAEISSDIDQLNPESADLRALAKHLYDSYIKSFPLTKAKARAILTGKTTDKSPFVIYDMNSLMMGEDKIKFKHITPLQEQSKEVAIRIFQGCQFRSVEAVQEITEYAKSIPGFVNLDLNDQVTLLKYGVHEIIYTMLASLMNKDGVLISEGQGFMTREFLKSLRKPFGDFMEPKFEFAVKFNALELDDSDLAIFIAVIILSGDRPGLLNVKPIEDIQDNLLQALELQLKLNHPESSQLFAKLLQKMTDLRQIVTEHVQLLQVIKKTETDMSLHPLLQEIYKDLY
Outline: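 PPAR-gamma-UAS-bla HEK293 cells in medium with 1% charcoal/dextran-treated FBS were exposed to compounds for 16 h at 37 C. Beta-lactamase activity was read with CCF4 substrate (405 nm excitation, 460/530 nm emission).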

[9] = molecular target: Vitamin D3 receptor (Homo sapiens) (UniProt P11473); experiment: qHTS assay for small molecule agonists of vitamin D receptor signaling (AID 588543; calls by dose curve); conditions: HEK293T VDR-UAS-bla, beta-lactamase ratio, 16 h; series mostly up to 76.8 µM
Sequence of Vitamin D3 receptor (Homo sapiens) (P11473 whole entry, looked up): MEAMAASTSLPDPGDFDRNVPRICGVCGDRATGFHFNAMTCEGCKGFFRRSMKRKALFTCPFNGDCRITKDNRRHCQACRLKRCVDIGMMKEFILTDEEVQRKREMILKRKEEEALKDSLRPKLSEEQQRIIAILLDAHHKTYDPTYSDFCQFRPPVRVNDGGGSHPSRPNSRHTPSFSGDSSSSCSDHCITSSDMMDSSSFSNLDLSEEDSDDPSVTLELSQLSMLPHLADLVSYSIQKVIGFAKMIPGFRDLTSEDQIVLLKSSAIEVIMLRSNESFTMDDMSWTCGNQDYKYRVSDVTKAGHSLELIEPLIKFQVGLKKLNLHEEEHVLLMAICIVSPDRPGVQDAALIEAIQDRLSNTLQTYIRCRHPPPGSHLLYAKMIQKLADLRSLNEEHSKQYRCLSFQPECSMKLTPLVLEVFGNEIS
Outline: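 Agonist-mode beta-lactamase reporter: HEK293T VDR-UAS-bla cells in charcoal-stripped 2% FBS, compound series 16 h 37 C, CCF4 2 h RT. EC50 from Hill fit, scaled against DMSO and 50 nM calcitriol control.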

[10] = molecular target: Voltage-gated inwardly rectifying potassium channel KCNH2 (Homo sapiens) (UniProt Q12809); experiment: qHTS Assay for Small Molecule Inhibitors of the Human hERG Channel Activity (AID 588834); conditions: U2OS BacMam hERG, FluxOR thallium flux fluorescence; series mostly up to 92.2 µM;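 note: top concentration of the series differs between compounds; lower thallium flux fluorescence means stronger hERG block; nearly all actives have a fitted effect of over 50% in size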
Sequence of Voltage-gated inwardly rectifying potassium channel KCNH2 (Homo sapiens) (Q12809 whole entry, looked up): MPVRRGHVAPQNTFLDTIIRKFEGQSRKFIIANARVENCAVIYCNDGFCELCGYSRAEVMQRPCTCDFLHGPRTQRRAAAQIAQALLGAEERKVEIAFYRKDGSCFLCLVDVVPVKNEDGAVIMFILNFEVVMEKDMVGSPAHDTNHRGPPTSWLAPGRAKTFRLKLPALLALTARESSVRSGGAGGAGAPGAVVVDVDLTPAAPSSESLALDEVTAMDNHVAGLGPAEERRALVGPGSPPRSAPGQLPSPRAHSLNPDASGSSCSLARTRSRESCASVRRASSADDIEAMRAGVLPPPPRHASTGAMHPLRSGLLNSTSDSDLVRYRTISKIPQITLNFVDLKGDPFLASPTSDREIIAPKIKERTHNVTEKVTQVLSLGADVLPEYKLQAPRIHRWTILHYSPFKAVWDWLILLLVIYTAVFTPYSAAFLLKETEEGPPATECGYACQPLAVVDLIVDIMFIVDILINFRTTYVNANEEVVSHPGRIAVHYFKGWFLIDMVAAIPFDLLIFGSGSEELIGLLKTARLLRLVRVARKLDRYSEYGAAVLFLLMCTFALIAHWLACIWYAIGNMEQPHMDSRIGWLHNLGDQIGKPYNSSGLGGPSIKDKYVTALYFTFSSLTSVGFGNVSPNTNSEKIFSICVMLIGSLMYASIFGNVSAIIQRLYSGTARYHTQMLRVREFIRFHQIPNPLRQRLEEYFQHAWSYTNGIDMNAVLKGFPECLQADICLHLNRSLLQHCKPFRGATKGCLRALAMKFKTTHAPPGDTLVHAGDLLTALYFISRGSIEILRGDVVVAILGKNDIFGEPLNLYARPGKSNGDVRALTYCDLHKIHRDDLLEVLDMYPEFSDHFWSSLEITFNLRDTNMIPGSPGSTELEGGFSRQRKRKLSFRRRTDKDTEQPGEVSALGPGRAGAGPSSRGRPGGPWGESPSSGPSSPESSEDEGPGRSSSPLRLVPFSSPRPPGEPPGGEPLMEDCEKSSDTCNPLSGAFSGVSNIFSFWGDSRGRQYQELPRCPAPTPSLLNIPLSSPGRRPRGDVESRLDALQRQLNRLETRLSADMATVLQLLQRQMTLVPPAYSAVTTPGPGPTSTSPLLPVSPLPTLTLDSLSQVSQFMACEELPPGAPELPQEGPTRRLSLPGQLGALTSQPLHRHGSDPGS
Outline: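 Kinetic FDSS fluorescence; U2OS + hERG BacMam (~100 virus particles/cell); FluxOR Tl+ flux; ~10 min cpd; AC50 (Hill).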

[11] = qHTS assay for small molecule agonists of the antioxidant response element (ARE) signaling pathway (AID 651741; active = well fitted activation curve with a large enough effect in the signal ratio; the % refers to the signal ratio; note: potency is the fitted concentration of half-maximal effect); conditions: HepG2 ARE-bla reporter, beta-lactamase FRET ratio, 16 h; series mostly up to 96 µM
Outline: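 ARE-bla HepG2 cells (beta-lactamase reporter under ARE control) were plated at 2,000 cells/well, preincubated 5 h at 37 C/5% CO2, then treated with DMSO-dissolved compounds for 16 h at 37 C; LiveBLAzer B/G FRET substrate added, fluorescence read after 2 h at room temperature.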

[12] = qHTS assay for small molecule activators of the nuclear factor-kappa B (NF-kB) signaling pathway (AID 651749; active = well fitted activation curve with a large enough effect in the signal ratio; the % refers to the signal ratio); conditions: NF-kB-bla ME-180 cells, beta-lactamase FRET ratio, 16 h; hits give high values
Outline: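 ME-180 cells stably carrying a beta-lactamase reporter under an NF-kB response element were exposed to compound or DMSO vehicle for 16 hr at 37C, 5% CO2. Pathway activation was read by FRET, since reporter expression disrupts FRET.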

[13] = molecular target: Tumor necrosis factor (Homo sapiens) (UniProt P01375); experiment: qHTS assay to identify small molecules that stimulate Tumor Necrosis Factor-alpha (TNF-alpha) secretion (AID 651757; active = well fitted curve in the direction sought with a large enough effect in the signal ratio; the % refers to the signal ratio); conditions: Human cells, HTRF 665/615 ratio; series mostly up to 92.2 µM
Sequence of Tumor necrosis factor (Homo sapiens) (P01375 whole entry, looked up): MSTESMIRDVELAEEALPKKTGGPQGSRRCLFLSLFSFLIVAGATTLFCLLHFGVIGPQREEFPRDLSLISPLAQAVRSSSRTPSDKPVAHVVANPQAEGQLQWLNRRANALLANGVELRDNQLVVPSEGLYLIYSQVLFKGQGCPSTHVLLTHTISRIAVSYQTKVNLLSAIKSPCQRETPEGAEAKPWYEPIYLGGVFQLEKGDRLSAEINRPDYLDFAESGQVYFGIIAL
Outline: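 Secreted TNF-alpha from compound-treated THP-1 cells (17 hrs, 37 C) was quantified with a homogeneous time-resolved fluorescence antibody assay.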

[14] = molecular target: Nuclear receptor ROR-gamma (Homo sapiens) (UniProt P51449); experiment: qHTS assay for small molecule antagonists of the retinoid-related orphan receptor gamma (ROR-gamma) signaling pathway (AID 651802); conditions: ROR-gamma antagonist cell reporter assay; series mostly up to 92.2 µM; note: nearly all actives have a fitted effect of over 60% in size; note: potency is the fitted concentration of half-maximal effect
Sequence of Nuclear receptor ROR-gamma (Homo sapiens) (P51449 whole entry, looked up): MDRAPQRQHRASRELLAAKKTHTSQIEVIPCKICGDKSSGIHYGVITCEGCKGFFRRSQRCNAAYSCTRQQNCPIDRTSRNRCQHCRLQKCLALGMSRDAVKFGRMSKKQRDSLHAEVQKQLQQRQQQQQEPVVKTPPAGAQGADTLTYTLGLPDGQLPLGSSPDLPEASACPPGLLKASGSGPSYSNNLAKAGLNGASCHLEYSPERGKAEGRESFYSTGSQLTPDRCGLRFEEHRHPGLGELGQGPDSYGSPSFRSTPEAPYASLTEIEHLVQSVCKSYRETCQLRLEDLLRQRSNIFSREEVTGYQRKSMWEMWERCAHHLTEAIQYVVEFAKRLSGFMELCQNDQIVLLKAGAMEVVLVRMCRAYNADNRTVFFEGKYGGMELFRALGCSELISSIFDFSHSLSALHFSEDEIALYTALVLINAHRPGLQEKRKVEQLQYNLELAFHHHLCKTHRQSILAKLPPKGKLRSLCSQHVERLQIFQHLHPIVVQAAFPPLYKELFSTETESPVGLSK
Outline: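 Antagonism is scored as a fall in luminescence from a RORE-luciferase reporter in CHO cells expressing ROR under a TET-inducible promoter, measured 16hr after doxycycline induction in the presence of compound.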

[15] = qHTS assay for small molecule antagonists of the retinoid-related orphan receptor gamma (ROR-gamma) signaling pathway - cell viability counter screen (AID 720652; active = well fitted curve in the direction sought with a large enough effect in the repeat runs; an effect the other way counts as inactive or inconclusive;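 note: CHO reporter cells with doxycycline-induced ROR-gamma expression; compound exposure lasted 16 hr before ATP read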); conditions: RORgamma reporter cell line viability counter screen; series mostly up to 92.2 µM
Outline: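 Cytotoxicity is quantified via intracellular ATP (CellTiter-Glo luminescence) in doxycycline-induced CHO ROR response element-luciferase reporter cells treated with compound for 16 hr at 37 C, 5% CO2.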

[16] = qHTS assay for small molecule activators of the human pregnane X receptor (PXR) signaling pathway (AID 720659; call rule not given here); conditions: DPX-2 HepG2 CYP3A4-luciferase, 24 h; series mostly up to 92.3 µM
[17] = Cellular Toxicity (caspase-3) Jurkat (AID 655); conditions: Jurkat caspase-3 activation, luminescence; caspase-3 activation: at 92.2 µM (top of the series), DMSO = 0%, tamoxifen = 100%;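 note: cells exposed to compound for 16 h at 37 °C before reading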
Outline: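 Luminescent Caspase-Glo 3/7 read-out (20 min, room temperature) after 16 h compound treatment at 37 C of 5000 Jurkat cells per well. AC50 derived by Hill-equation fitting, scaled between DMSO basal and 100 uM tamoxifen stimulation.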

[18] = Cell Viability - LYMP2-003 (AID 965); conditions: LYMP2-003 lymphoblastoid cell viability; series mostly up to 92.2 µM;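 note: cells exposed to compounds for 24 h before reading; nearly all actives have a fitted effect of over 50% in size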
Outline: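 CellTiter-Glo luminescence quantified ATP loss after 24 h compound treatment of LYMP2-003 lymphoblastoid cells at 37 C. Titration series were fitted with the standard Hill equation to give AC50.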

[19] = qHTS assay for small molecule activators of the p53 signaling pathway (AID 651743; active = well fitted activation curve with a large enough effect in the signal ratio, not every such curve was filed as active; the % refers to the signal ratio); conditions: HCT-116 p53RE-bla, beta-lactamase FRET ratio, 16 h; activation: hits give high values
Outline: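 p53RE-bla HCT-116 cells with a stably integrated beta-lactamase reporter under p53 response elements were plated, rested 5 hours at 37 C/5% CO2, then exposed to compounds in DMSO for 16 hours at 37 C. LiveBLAzer B/G FRET substrate was read after 2 hours at room temperature.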

[20] = molecular target: Estrogen receptor (Homo sapiens) (UniProt P03372); experiment: qHTS assay for small molecule antagonists of estrogen receptor alpha signaling (AID 588513; active = well fitted curve in the direction sought with a large enough effect in the signal ratio, with a control signal flat, not every such curve was filed as active; the % refers to the signal ratio); conditions: ER-alpha-UAS-bla HEK293, beta-lactamase ratio, antagonist mode; series mostly up to 76.9 µM
Sequence of Estrogen receptor (Homo sapiens) (P03372 whole entry, looked up): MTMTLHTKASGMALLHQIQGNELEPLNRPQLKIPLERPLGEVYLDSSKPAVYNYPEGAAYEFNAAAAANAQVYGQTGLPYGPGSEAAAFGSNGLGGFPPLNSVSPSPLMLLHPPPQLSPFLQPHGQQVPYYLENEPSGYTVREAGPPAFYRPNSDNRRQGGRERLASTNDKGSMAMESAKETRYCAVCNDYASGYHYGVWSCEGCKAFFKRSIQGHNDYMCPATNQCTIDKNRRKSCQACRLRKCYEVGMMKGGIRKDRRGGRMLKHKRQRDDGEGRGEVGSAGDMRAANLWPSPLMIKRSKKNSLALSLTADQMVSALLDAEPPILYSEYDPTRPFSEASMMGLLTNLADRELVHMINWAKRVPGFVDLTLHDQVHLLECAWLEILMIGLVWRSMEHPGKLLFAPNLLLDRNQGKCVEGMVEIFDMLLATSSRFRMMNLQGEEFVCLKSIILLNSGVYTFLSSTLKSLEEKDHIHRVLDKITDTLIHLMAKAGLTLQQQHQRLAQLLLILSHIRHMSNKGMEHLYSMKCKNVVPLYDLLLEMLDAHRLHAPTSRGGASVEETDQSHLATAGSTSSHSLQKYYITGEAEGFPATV
Outline: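 Antagonist mode: inhibition of 0.5 nM 17-beta-estradiol-driven beta-lactamase reporter in HEK 293 ER-alpha-UAS-bla cells, 18 h at 37C, CCF4 readout after 2 h at RT. Normalised to estradiol and DMSO; titration fitted to Hill.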

SMILES	Potency [1] [µM]	Potency [2] [µM]	Potency [3]	caspase-3 activation [4] [%]	Potency [5]	Potency [6]	Potency [7]	outcome [8]	Potency [9]	Potency [10]	Potency [11]	activation [12]	Potency [13]	Potency [14]	Potency [15]	outcome [16]	Potency [17]	Potency [18]	activation [19]	outcome [20]
Cc1cccnc1	> 92	> 92	inactive	-1.09	inactive	inactive	inactive	inactive	inactive	inactive	inactive	-0.701%	inactive	inactive	inactive	inactive	–	–	–	–
CC(=O)OCc1ccc2c(c1)OCO2	> 92	> 92	inactive	-3.09	–	inactive	–	–	inactive	inactive	inactive	–	inactive	inactive	inactive	inactive	inactive	inactive	-2.61%	–
CCC(Cl)CC(Cl)C(Cl)C(Cl)C(Cl)C(C)Cl (centres undefined)	> 92	> 92	–	5.41	inactive	–	–	–	–	–	66.8 µM (active)	0.226%	inactive	–	–	–	–	inactive	–	inactive
CN(C)c1ccc(Cc2ccc(N(C)C)cc2)cc1	> 92	> 92	inactive	2.63	–	–	–	inactive	inactive	–	–	-0.0867% and 0.169%	–	–	inactive	–	inactive	inactive	6.8% and -1.08%	–
CC(=O)c1ccc(Cl)c(Cl)c1Cl	> 92	> 92	–	0.887	–	inactive	–	inactive	inactive	inactive	–	-0.287%	inactive	–	inactive	inactive	inactive	–	-1.64%	inactive
CC(C)S	> 92	> 92	inactive	–	–	inactive	inactive	inactive	inactive	inactive	–	-0.169%	inactive	–	inactive	inactive	–	–	-1.26%	inactive
Cc1ccc2ccc3cccc4ccc1c2c34	> 92	> 92	–	0.114	–	inactive	inactive	inactive	–	–	59.6 µM (active)	-0.92%	inactive	–	–	inactive	inactive	inactive	–	inactive
c1ccc2ncccc2c1	> 92	> 92	inactive	–	–	inactive	–	inactive	–	inactive	inactive	–	inactive	inactive	inactive	inactive	inactive	inactive	-4.75%	inactive
CCCC(=O)OC(=O)CCC	> 92	> 92	–	0.516	–	inactive	–	inactive	–	inactive	inactive	0.205% and -0.934%	inactive	inactive	inactive	inactive	–	–	0.746% and 0.239%	–
Nc1cc([N+](=O)[O-])ccc1O	> 92	> 92	–	-0.467	inactive	inactive	inactive	inactive	inactive	inactive	29.8 µM (active) and 12.2 µM (active)	-0.245% and -0.938%	–	23.7 µM (active)	inactive	inactive	inactive	inactive	-1.58% and -3.77%	–
COc1ccc([N+](=O)[O-])cc1N	> 92	> 92	inactive	-2.76	inactive	–	inactive	inactive	inactive	inactive	30.6 µM (active)	2.19% and -0.307%	–	inactive	inactive	inactive	inactive	inactive	-2.91% and -2.52%	inactive
O=[N+]([O-])c1ccc(F)cc1F	> 92	> 92	–	-0.155	–	inactive	inactive	inactive	inactive	inactive	inactive	0.374%	inactive	inactive	inactive	inactive	–	–	-3.21%	inactive
c1ccncc1	> 92	> 92	inactive	–	inactive	–	inactive	inactive	inactive	inactive	inactive	0.644%	inactive	inactive	inactive	inactive	–	inactive	-0.205%	inactive
Oc1ccc2c(c1)OCO2	> 92	> 92	inactive	-2.85	–	inactive	–	–	inactive	inactive	inactive	–	inactive	inactive	inactive	inactive	–	–	4.65%	inactive
COc1ccc(C)cc1N	> 92	> 92	–	0.602	–	inactive	–	inactive	inactive	inactive	inactive	-0.459%	inactive	inactive	inactive	inactive	inactive	inactive	-5.11%	inactive
